Only a selection was taken, and hits are over-represented in it overall.
CBX7 AlphaScr: inhibitors of human CBX7 binding to H3K27me3 peptide | AID 1224903 | 66,000 compounds, 1.1% hits | AlphaScreen His6-CBX7 / biotin-H3K27me3 peptide binding; active compounds read low | normalised signal (fraction of DMSO) (concentration not given with the values); in the data active means normalised signal below about 0.5
Target sequence (O95931 whole entry, looked up): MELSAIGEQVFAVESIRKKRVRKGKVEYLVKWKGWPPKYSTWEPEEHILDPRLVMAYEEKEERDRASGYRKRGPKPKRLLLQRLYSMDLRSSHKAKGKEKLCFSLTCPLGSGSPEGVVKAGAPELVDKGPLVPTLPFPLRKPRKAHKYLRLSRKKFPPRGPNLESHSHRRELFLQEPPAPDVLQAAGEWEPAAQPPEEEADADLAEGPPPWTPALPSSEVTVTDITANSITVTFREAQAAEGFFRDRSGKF
An asterisk follows results filed as active; ! = repeats disagree.

What do the screens show for `Cc1cccc(Nc2nc(-c3c(C)nc4ncccn34)cs2)c1`?
CBX7 AlphaScr: 0.86

How did Cc1c(C)n(CC(O)CNCCO)c2ccccc12 (centres undefined) do in these assays?
CBX7 AlphaScr: 0.92

Results for CCOc1cc(O)c(-c2n[nH]c(C)c2Oc2ccccc2)cc1CC ?
CBX7 AlphaScr: 0.75

How did CC1CCC(NC(=O)C2(C)CCC(=O)N2Cc2cccs2)CC1 (centres undefined) do in these assays?
CBX7 AlphaScr: 1.1

Results for CCC1CCCCN1S(=O)(=O)c1ccc(C(=O)Nc2nnc(C3CC3)o2)cc1 (centres undefined) ?
CBX7 AlphaScr: 0.75

How did CCOC(=O)c1cnc2ccc(OC)cc2c1Nc1ccc(N(C)C)cc1 do in these assays?
CBX7 AlphaScr: 0.26*

How did O=C(Cc1ccccc1)Nc1nnc(Cc2ccc(Cl)c(Cl)c2)s1 do in these assays?
CBX7 AlphaScr: 1

Results for CCOc1ccc(C(=O)c2cn(Cc3ccc(Cl)cc3)c3cc4c(cc3c2=O)OCO4)cc1 ?
CBX7 AlphaScr: 0.75

How did COc1ccc(C(NC(=O)CCc2ccccc2)c2ccc3cccnc3c2O)cc1OC (centres undefined) do in these assays?
CBX7 AlphaScr: 0.039*

Results for Nc1ccc(-c2ccc(-c3cnc4ccccc4n3)cc2)cc1 ?
CBX7 AlphaScr: 0.15*

Results for CCCCC(=O)NCCc1cc2ccc(C)cc2[nH]c1=O ?
CBX7 AlphaScr: 1

What do the screens show for `CC(C)C[C@@H](C(=O)Nc1ccc(F)cc1)N1Cc2ccccc2C1=O`?
CBX7 AlphaScr: 0.97

What do the screens show for `c1cnc2c(SCC3CCOCO3)cccc2c1` (centres undefined)?
CBX7 AlphaScr: 1.1

What do the screens show for `O=C(Nc1nnc(-c2ccc(F)cc2)o1)c1ccc(S(=O)(=O)N2CCCC2)cc1`?
CBX7 AlphaScr: 0.013*

Results for COc1ccc(CSc2nc3ccccc3[nH]2)cc1 ?
CBX7 AlphaScr: 0.97

How did O=C(CCc1c[nH]c2ccccc12)N1CCN(C(c2ccc(F)cc2)c2ccc(F)cc2)CC1 do in these assays?
CBX7 AlphaScr: 0.72

Results for CCCCCCOc1ccc(N2C(=O)CC(N3CCN(c4cccc(C(F)(F)F)c4)CC3)C2=O)cc1 (centres undefined) ?
CBX7 AlphaScr: 0.98

What do the screens show for `CCn1cnc2cc(NCc3ccccc3Cl)ccc21`?
CBX7 AlphaScr: 0.84

How did CCN(CC)C(=O)CSc1nc2ccccc2nc1Cc1ccc(F)cc1 do in these assays?
CBX7 AlphaScr: 0.79

Results for O=C(c1cc2c(s1)-c1ccccc1OC2)N1CCOCC1 ?
CBX7 AlphaScr: 1.1

Results for CCC(C)(C)C1CCc2oc3ccc(NS(=O)(=O)c4cccs4)cc3c2C1 (centres undefined) ?
CBX7 AlphaScr: 0.42*

What do the screens show for `Cc1ccc(-c2cc(C(F)F)n3ncc(C(=O)NCC4CCCO4)c3n2)cc1` (centres undefined)?
CBX7 AlphaScr: 1.1

How did COc1cc(Nc2nc(-c3ccc(C4CCCCC4)cc3)cs2)c(OC)cc1Cl do in these assays?
CBX7 AlphaScr: 0.46*!

Results for Cc1cccc(C)c1Nc1c(-c2ccccc2F)nc2cccc(C)n12 ?
CBX7 AlphaScr: 0.87

How did COc1ccccc1NCC(O)Cn1c2ccc(Br)cc2c2cc(Br)ccc21 (centres undefined) do in these assays?
CBX7 AlphaScr: 0.53

Results for COc1ccc(CN2CC(C(=O)NCc3ccc(F)cc3)CC2=O)cc1 (centres undefined) ?
CBX7 AlphaScr: 1.1

Results for COc1cccc(Nc2nc(-c3ccc(-c4ccccc4)cc3)cs2)c1 ?
CBX7 AlphaScr: 0.63

How did CCCC1CCC(c2nc(-c3ccc(OC(F)F)cc3)no2)CC1 (centres undefined) do in these assays?
CBX7 AlphaScr: 1.2

How did COc1cccc(C2=NOC(C(=O)Nc3ccc(C)cc3)C2)c1 (centres undefined) do in these assays?
CBX7 AlphaScr: 0.9

How did Cc1ccccc1NC(=O)c1ccc(S(=O)(=O)N2CCCCC2)cc1 do in these assays?
CBX7 AlphaScr: 0.96

Results for Cc1cccc2c1-c1sc(C(=O)NCc3ccc(F)cc3)cc1CO2 ?
CBX7 AlphaScr: 1.1

How did c1ccc(Cn2c(COc3ccccc3)nc3ccccc32)cc1 do in these assays?
CBX7 AlphaScr: 1

What do the screens show for `Cc1ccc(NC(=O)CSc2nccn2-c2ccc(F)cc2)cc1Cl`?
CBX7 AlphaScr: 0.82

What do the screens show for `COc1ccc(-c2nc(-c3ccccc3)c(-c3ccc(F)cc3)[nH]2)cc1`?
CBX7 AlphaScr: 0.85

What do the screens show for `Cc1ccccc1Nc1c(-c2cccc(Cl)c2)nc2ccccn12`?
CBX7 AlphaScr: 1.1

Results for Cc1ccn2c(Nc3ccccc3C)c(-c3ccccn3)nc2c1 ?
CBX7 AlphaScr: 0.0084*

What do the screens show for `O=C(COc1ccc(Cl)cc1Cl)NCC12C=CC(O1)C1C(=O)N(Cc3ccccc3)C(=O)C12` (centres undefined)?
CBX7 AlphaScr: 0.98

What do the screens show for `Cc1cc(C)cc(NC(=O)CSc2nnc(CNC(=O)COc3ccc(Cl)cc3)o2)c1`?
CBX7 AlphaScr: 0.93

Results for Cc1ccc(-c2nc3ccccn3c2Nc2ccc(F)cc2)cc1 ?
CBX7 AlphaScr: 0.85

What do the screens show for `Cc1ccc(-c2noc(COc3ccc(C(C)(C)C)cc3)n2)cc1`?
CBX7 AlphaScr: 1.2

Results for COc1ccccc1Nc1cc(C)nc2c(C)cccc12 ?
CBX7 AlphaScr: 1.1

How did COc1ccc(-c2nc3ccccc3c(=O)n2-c2nc3ccccc3n2C)cc1 do in these assays?
CBX7 AlphaScr: 1

Screens: PubChem, Bradner/Qi Labs at DFCI
